Screening results: PubChem BioAssay, National Center for Advancing Translational Sciences (NCATS)
In the library only some 9.5% were active in any assay of this set; here they are far more common.
Tau fibril ThT = blocks human tau fibril formation measured by thioflavin T; AID 1460; 270,000 compounds, 2.1% hits; P10636; Potency, µM (titrated, usually from 57.4 µM), for the others: top-dose activity, negative = inhibition, actives largely listed as inhibitors; recombinant tau K18 P301L, heparin-induced fibrillization, ThT fluorescence; also: nearly all actives have a fitted effect of over 55% in size
Target sequence (P10636 561-689 P618L limits assumed): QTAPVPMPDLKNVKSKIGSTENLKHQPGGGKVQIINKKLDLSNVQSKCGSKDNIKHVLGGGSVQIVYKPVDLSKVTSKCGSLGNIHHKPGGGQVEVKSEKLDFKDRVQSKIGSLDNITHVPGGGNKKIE
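Aggregation was driven by heparin (20 uM final) acting on recombinant tau […] bearing P301L in 100 mM sodium acetate pH 7; fibrils were detected with Thioflavin T.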
ALDH1A1 inh = ALDH1A1 (human) enzyme inhibition | P00352 | Purified ALDH1A1, NADH fluorescence, propionaldehyde substrate | Potency, µM (doses to about 75.3 µM), inactives show top-dose activity, negative = inhibition, most hits filed as inhibitors | 220,000 compounds, 7.3% hits; active = well fitted inhibition curve with a large enough effect, not every such curve was filed as active; inconclusive = small, poorly fitted or top-dose-only effect, or another doubt; inactive = no such curve, though single readings can be large or run the other way;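 also: plate controls were no enzyme wells and a reference inhibitor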
Tau FP inhib = tau fibrillization inhibition (FP) | 280,000 compounds, 0.39% hits | K18 P301L tau heparin fibrillization, Alexa594 FP, 6 h | Potency, µM (series often up to 57.7 µM), for the others: at the top dose activity, negative = inhibition, actives largely listed as inhibitors; also: nearly all actives have a fitted effect of over 55% in size
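Read-out: fluorescence polarization of Alexa 594-labeled tau (0.24 uM), 555 nm excitation, 632 nm emission. Mixtures held 15 uM unlabeled K18 P301L, compound and 20 uM heparin, pH 7 acetate buffer, incubated 6 hr at 37 C.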
HPGD block = HPGD (human) dehydrogenase inhibition | purified HPGD, NADH fluorescence kinetic, PGE2 substrate | Potency, µM, for the others: at the highest dose activity change, negative = inhibition, actives largely listed as inhibitors | 150,000 compounds, 4.3% hits; active = well fitted inhibition curve with a large enough effect, not every such curve was filed as active; inconclusive = small, poorly fitted or top-dose-only effect, or another doubt; inactive = no such curve, though single readings can be large or run the other way
Target sequence (P15428 whole entry, looked up): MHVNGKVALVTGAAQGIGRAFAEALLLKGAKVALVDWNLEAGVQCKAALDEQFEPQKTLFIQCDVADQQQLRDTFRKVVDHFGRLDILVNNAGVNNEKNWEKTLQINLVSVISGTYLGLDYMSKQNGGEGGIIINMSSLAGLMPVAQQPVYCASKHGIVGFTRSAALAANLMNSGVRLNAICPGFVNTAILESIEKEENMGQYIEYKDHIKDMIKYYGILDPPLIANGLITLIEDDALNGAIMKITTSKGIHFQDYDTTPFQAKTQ
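20 nM HPGD preincubated 15 min at room temperature with compound in 50 mM Tris-HCl pH 8, 0.01% Tween 20. Started with 1 mM NAD+ and 30 uM prostaglandin E2; NADH fluorescence (360/450 nm) read 5 times over 30-s intervals, last minus first.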
NPSR antagonist = neuropeptide S receptor (human) antagonism, cAMP; Q6W5P4; CHO-NPSR cells, cAMP TR-FRET, antagonist mode; Potency, µM (highest dose often 38.3 µM), for inactives: at the top dose activity change, negative = inhibition, most hits filed as inhibitors; 220,000 compounds, 1% hits; AID 1461; also: nearly all actives have a fitted effect of over 50% in size
Tau fluor counter = counter-screen for tau fibril formation inhibitors; Potency, µM (doses to about 57.7 µM), for the others: at the top dose activity change, negative = decrease; tau K18 P301L (four-repeat tau fragment) Alexa594 fluorescence, heparin fibrillization; 280,000 compounds, 0.93% hits; also: nearly all actives have a fitted effect of over 55% in size
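Human K18 P301L tau (15 uM unlabeled plus 0.24 uM Alexa 594-labeled, final) in 100 mM sodium acetate pH 7 was mixed with compound and 20 uM heparin and incubated 6 hr at 37 C.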
An asterisk follows results filed as active; ? = inconclusive; / = no result shown; [ ] = dose if it differs, or a comment. Unless noted, calls follow the shape of the dose curve; as a rule, active = well fitted curve in the direction sought with a large enough effect; inconclusive = small, poorly fitted or top-dose-only effect, or another doubt; inactive = no such curve, though single readings can be large; an effect the other way counts as inactive or inconclusive. Unless noted, % is scaled to controls: 0 for no effect and ±100 for the full control effect; potency is read from the fitted curve at half-maximal effect.

SMILES | Tau fibril ThT | ALDH1A1 inh | Tau FP inhib | HPGD block | NPSR antagonist | Tau fluor counter
C/C=C/c1ccc(OCCCNC2CCCC2)c(OC)c1 | -9% | 28µM* | -5% | -6% | 3%[46.1 µM] | -7%
O=C(CCNc1ccc(Cl)c(C(F)(F)F)c1)c1ccco1 | -13% | 8.9µM* | 12% | -6% | -14%[46.1 µM] | ?
CCOc1ccc(C(=O)O)cn1 | 0% | 15% | ? | / | -22% | 5%
COc1ccc(CC(=O)Nc2ccc(C(=O)NC(C)(C)C)cc2)cc1OC | -1% | 0% | 4% | / | 2% | -1%
C=CCn1c(SCc2nc3sc(C(=O)O)c(C)c3c(=O)[nH]2)nnc1-c1ccccc1 | -12% | ? | -4% | / | 8% | -4%
Cn1c(=O)c2c(nc(N/N=C/c3ccc(OC(=O)c4ccco4)cc3)n2Cc2ccccc2)n(C)c1=O | ? | ? | 10% | ? | 7% | 11µM*[quencher]
CO[C@H]1COC(=O)C/C=C\[C@H](C)[C@@H](NS(=O)(=O)c2ccc(C)cc2)COC(=O)C/C=C\[C@@H]1C | ? | -13%[13.5 µM] | -4%[11.6 µM] | / | / | -21%[11.6 µM]
CC(C)C(NC(=O)C1CCCCC1)C(=O)NCCc1ccccc1 (stereo not given) | -4% | 6% | 0% | / | 4% | -5%
CCOC(=O)CSc1nc2ccc(NC(=O)c3ccccc3)cc2s1 | -14% | / | ? | / | / | ?
COCCNc1nc(-c2ccc(OC)cc2)c(-c2ccc(OC)cc2)s1 | ? | 28µM* | 4% | / | -43% | ?
O=C(NCc1ccc(Cl)cc1)C(=O)NCC(c1ccco1)S(=O)(=O)c1cccs1 (stereo not given) | -4% | / | -9% | / | / | -24%
COc1ccc(NC(=O)c2ccc3c(SCC(=O)O)c4c(nc3c2)CCCC4)c(OC)c1 | ? | 7.9µM* | -9% | / | 4% | -9%
COCCNC(=O)/C(C#N)=C/C=C/c1ccccc1 | -5% | -3% | 2% | / | -26% | 7%
Cc1ccc(NC(=O)N/C=C/c2ccc(Cl)cc2)cc1 | -1% | 22µM* | 5% | -14% | -8%[46.1 µM] | 4%
O=C(NC1CCCCC1)N1CCN(S(=O)(=O)c2ccc(F)cc2)CC1 | -8% | 6% | -5% | / | -7% | -12%
Cc1ccc(NC(=O)C2CCN(S(=O)(=O)c3ccc4[nH]c5c(c4c3)CCCCC5)CC2)cc1 | 7% | / | -5% | / | / | ?
CCCCCNCCCCC | / | ? | / | -4% | / | /
CCCCC1=CC2=C(c3ccco3)C(=O)C(C)(OC(=O)c3ccc(OC)cc3)C(=O)C2=CN1CCOC (stereo not given) | ? | 6%[13.5 µM] | -4%[11.6 µM] | 2% | -20% | -5%[11.6 µM]
O=C(O)c1ccc2c(c1)C(=O)/C(=C\c1ccco1)C2=O | 11µM* | ? | 16µM* | / | -25% | ?
CN(C)c1ccc(C(CNC(=O)c2ccccc2Cl)N2CCCC2)cc1 (stereo not given) | -3% | / | 1% | / | / | -4%
C1CCC(C(CC2CCCCN2)C2CCCCC2)CC1 (stereo not given) | ? | -2% | 5% | -2% | 13µM* | -6%
COc1ccc2c(CSc3nc4nc(C)cc(C)n4n3)cc(=O)oc2c1 | -11% | -5% | 4% | 9% | ? | -7%
O=C(CSc1cccc[n+]1[O-])c1cc2ccccc2o1 | 11% | ? | -2% | 28µM* | 7.9µM* | 11%
Cn1c(-c2ccc(S(=O)(=O)N3CCCC3)cc2)csc1=Nc1ccc(Cl)c(Cl)c1 | -6% | / | 1% | / | / | -20%
CCCCCCNc1nc(-c2ccc(OC)cc2)c(CCC(=O)O)s1 | -16% | 22µM* | -9% | ? | -20% | -9%
SMILES | Tau fibril ThT | ALDH1A1 inh | Tau FP inhib | HPGD block | NPSR antagonist | Tau fluor counter
CCn1c(SCC(=O)NCc2ccco2)nc2cccnc21 | -14% | -14% | -3% | ? | -11%[46.1 µM] | -3%
CNS(=O)(=O)c1cccc(C(=O)OCc2cc(=O)n3cc(Br)ccc3n2)c1 | -12% | ? | -3% | ? | -7% | -6%
CN(C)/C=C/C(=O)c1ccc(Br)s1 | -9% | ? | -5% | / | 2% | 2%
C=CCc1cc(C)ccc1OCCn1ccnc1 | -12% | ? | -4% | -5% | -3%[46.1 µM] | -13%
CCN(C(=O)C1CCN(S(=O)(=O)c2c(C)noc2/C=C/c2ccc(C)cc2)CC1)c1cccc(C)c1 | -14% | / | -4% | / | / | -11%
CCCCCCCCCCC(=O)NNC(=O)c1c(O)c2ccccc2n(CC)c1=O | -10% | 6% | -8% | / | -9% | -15%
C=CCn1c(SCc2nc(N)nc(N3CCCCC3)n2)nnc1-c1ccco1 | -19% | 22µM* | 7% | 16µM* | -11%[46.1 µM] | -2%
COc1ccc2c(CC(=O)NCCN3C(=O)S/C(=C\c4cccnc4)C3=O)coc2c1 | ? | 22µM* | ? | / | -4% | -24%
O=C(NN1C(=O)C2C3C=CC(O3)C2C1=O)c1cccc(O)c1 (stereo not given) | -2% | 20µM* | -7% | -3% | -4%[46.1 µM] | -3%
CCOC(=O)C1=NN(c2ccccc2)C(=O)/C1=C\c1ccc(N(C)C)cc1 | ? | 1.6µM* | 3% | 13µM* | -29%[46.1 µM] | -29%
COc1ccc(NC(=O)c2cc3c(s2)CCC(C)C3)cc1S(=O)(=O)N1CCOCC1 (stereo not given) | -12% | 16µM* | -8% | -12% | -1% | -27%
CN(C(=S)Nc1ccc(SC(F)F)cc1)c1ccc(O)cc1 | 2.5µM* | 6.3µM* | ? | -13% | 3% | ?
CC(C)(C)C(=O)CSc1ncnc2c1cnn2-c1ccccc1 | -10% | / | -6% | / | -29% | -11%
Oc1cc(O)c2c(c1)O[C@@H](c1ccc(O)c(O)c1)[C@H](O[C@@]1(c3cc(O)c(O)c(O)c3)Oc3cc(O)cc(O)c3[C@H](O)[C@@H]1O)C2 | / | 9%[13.5 µM] | / | -14% | / | /
CCN(Cc1ccccc1)c1ccc(/C=N/N2CCOCC2)cc1 | ? | 2.2µM* | 10% | -16% | -4% | ?
CCOc1ccc(NC(=O)c2cc(S(=O)(=O)NC3CCCC3)ccc2F)cc1 | 3% | / | -6% | / | / | -5%
Cc1cc(C(=O)CN(Cc2ccc(F)cc2)S(=O)(=O)c2ccc3c(c2)OCCO3)c(C)n1C | -15% | ? | 1% | -12% | ? | -21%
Nn1cc(Br)c(=O)[nH]c1=O | -9% | 3% | -5% | / | / | -11%
CCOC(=O)c1sc2nc3n(c(=O)c2c1C)CCC(C)CC3 (stereo not given) | ? | 11µM* | 1% | 25µM* | ? | -17%
O=C(NCc1ccccc1)c1sc(=S)n2c1[nH]c(=O)c1ccccc12 | 14µM* | ? | 6% | ? | -7%[46.1 µM] | ?
